In the library only some 3.4% were active in any assay of this set; here they are far more common.
FBW7 act: activators of human E3 ligase FBW7; actives 0.13% (n = 650,000); Q969H0; normalized activity (activation), % at 26.1 µM; AlphaScreen FBW7–phospho-cyclin E peptide binding, activator screen; in the data active = normalized activity above about 1.9%;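 note: purified mutant Fbw7 with reduced substrate affinity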
TEAD-YAP block: TEAD-YAP interaction inhibition; HEK-TIYL cells, TEAD-Gal4/YAP UAS-luciferase luminescence; inhibition, % at 9.12 µM; actives 1.4% (n = 640,000); in the data active = inhibition above about 32%;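 note: 0% = median of test compound wells and 100% = reference inhibitor wells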
MITF primary: inhibitors of human MITF | inhibition, % at 2.6 µM | AID 1259374 | O75030 | AlphaScreen MITF homodimerization, bead proximity signal | actives 0.91% (n = 650,000); in the data active = inhibition above about 50%;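 note: 0% = vehicle wells with protein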
GPR151 ag: activates the human receptor GPR151; Q8TDV0; PathHunter beta-arrestin GPR151 cells, luminescence; activation, % at 11.2 µM; actives 1% (n = 650,000); in the data active = activation above about 4.9%;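 note: 0% = median of compound wells and 100% = cells with positive control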
Target sequence (Q8TDV0 whole entry, looked up): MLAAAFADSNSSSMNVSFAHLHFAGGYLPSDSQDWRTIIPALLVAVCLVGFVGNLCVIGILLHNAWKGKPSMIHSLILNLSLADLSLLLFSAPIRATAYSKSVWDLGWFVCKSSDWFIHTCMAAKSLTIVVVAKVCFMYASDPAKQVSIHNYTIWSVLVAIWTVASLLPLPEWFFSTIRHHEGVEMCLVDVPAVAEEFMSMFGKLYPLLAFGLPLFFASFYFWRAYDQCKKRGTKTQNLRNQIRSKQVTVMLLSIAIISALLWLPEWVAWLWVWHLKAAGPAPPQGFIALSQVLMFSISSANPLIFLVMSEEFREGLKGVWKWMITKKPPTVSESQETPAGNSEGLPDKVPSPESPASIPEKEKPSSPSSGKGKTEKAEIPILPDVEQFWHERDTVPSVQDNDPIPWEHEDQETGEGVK
* marks the source's active call; other numbers are inactive results; ! = not active in a repeat.

`COC(=O)c1ccccc1NC(=O)Cn1c(-c2nonc2N)nc2ccccc21` gave FBW7 act 0, TEAD-YAP block 54*, MITF primary 11 and GPR151 ag 0.
COc1cccc(-c2cn3nc4c(nc3n2)CCCC4)c1 was read as FBW7 act 0, TEAD-YAP block 66*, MITF primary -1 and GPR151 ag -8.
`O=C1N/C(=N\N=C/c2ccc3c(c2)OCO3)S/C1=C/c1ccc(O)cc1` gave FBW7 act 1, TEAD-YAP block 49*, MITF primary -5 and GPR151 ag 0.
Screening CCOC(=O)c1c(C)[nH]c(C(=O)N/N=C\c2ccc(Br)cc2)c1C returned FBW7 act 0, TEAD-YAP block 56*, MITF primary 3 and GPR151 ag 2.
For c1ccc(N2CCOCC2)cc1 the results were FBW7 act 0, TEAD-YAP block 9, MITF primary -4 and GPR151 ag 1.
Screening O=C(c1ccc(COc2ccc(I)cc2)cc1)N1CCCCCC1 returned FBW7 act 0, TEAD-YAP block 2, MITF primary 0 and GPR151 ag 1.
Cc1cc2nc(-c3cccc(NC(=O)c4oc5ccccc5c4C)c3)oc2cc1C was read as FBW7 act 0, TEAD-YAP block 2, MITF primary 4 and GPR151 ag 3.
Screening CC(=O)c1ccc(Sc2nnnn2-c2ccccc2)c([N+](=O)[O-])c1 returned FBW7 act 0, TEAD-YAP block 33*, MITF primary 4 and GPR151 ag -2.
Screening c1ccc(Oc2cccc(CN3CCSCC3)c2)cc1 returned FBW7 act 0, TEAD-YAP block 0, MITF primary 43 and GPR151 ag 0.
Fc1ccc(-c2cnc(N3CCC4(CC3)OCCO4)nc2)cc1 was read as FBW7 act 0, TEAD-YAP block 43*, MITF primary 9 and GPR151 ag -11.
COc1cc(CN2CCN(c3ccccc3C)CC2)cc(OC)c1OC was read as FBW7 act 0, TEAD-YAP block -4, MITF primary 31 and GPR151 ag 0.
For COc1ccc(-c2nc(NCCO)c3ncn(-c4ccccc4)c3n2)cc1 the results were FBW7 act 0, TEAD-YAP block 61*, MITF primary 4 and GPR151 ag 1.
`CCOc1ccc(C(Nc2cc(C)ccn2)c2ccc3cccnc3c2O)cc1C` (configuration not stated) gave FBW7 act 0, TEAD-YAP block 86*, MITF primary 8 and GPR151 ag 0.
`CC(=O)NC1=NN(C(C)=O)C(C)(c2cccc(OC(=O)c3ccccc3)c2)S1` (configuration not stated) gave FBW7 act 0, TEAD-YAP block 61*, MITF primary 22 and GPR151 ag 0.
Screening O=C1CCC/C(=N\NC(=O)C2COc3ccccc3O2)C1 (configuration not stated) returned FBW7 act 0, TEAD-YAP block 8, MITF primary 9 and GPR151 ag 0.
For COC(=O)C1=C(C)NC2=C(C(=O)CC(c3cccs3)C2)C1c1cc(OC)ccc1OC (configuration not stated) the results were FBW7 act 0, TEAD-YAP block 33*, MITF primary -5 and GPR151 ag 3.
`COc1ccc(C(=O)Nc2nc3nc(C)cc(C)c3s2)cc1` gave FBW7 act 0, TEAD-YAP block -17, MITF primary 17 and GPR151 ag 1.
For CC(=O)NC(c1ccc(N(C)C)cc1)c1cc(Cl)c2cccnc2c1O (configuration not stated) the results were FBW7 act 0, TEAD-YAP block 30, MITF primary 32 and GPR151 ag 0.
`CN(C)c1ccc(/C=C2\NC(=S)NC2=O)cc1[N+](=O)[O-]` gave FBW7 act 0, TEAD-YAP block -16, MITF primary 71*! and GPR151 ag 1.
Screening Cc1ccccc1S(=O)Cc1ccc(C(=O)N2CCN(c3ccccn3)CC2)o1 (configuration not stated) returned FBW7 act 0, TEAD-YAP block 42*, MITF primary 15 and GPR151 ag 1.
For COc1ccc(-c2nc(Nc3ccc(NC(C)=O)cc3)c3ncn(-c4ccccc4)c3n2)cc1 the results were FBW7 act 1, TEAD-YAP block 41*, MITF primary 10 and GPR151 ag 0.
Screening COC(=O)COc1cccc(-c2nc(Nc3ccc4[nH]ncc4c3)c3ccccc3n2)c1 returned FBW7 act 0, TEAD-YAP block 3, MITF primary 13 and GPR151 ag 0.
`O=C1CCCN2N=C(SCC(=O)c3ccccc3)SC2=N1` gave FBW7 act 0, TEAD-YAP block -18, MITF primary -4 and GPR151 ag 2.
Screening COc1ccc(CNc2c3c(nc4ncnn24)CCC3)cc1 returned FBW7 act 0, TEAD-YAP block 10, MITF primary 24 and GPR151 ag 1.
Screening CN1C(=O)/C(=C/c2cc(Cl)ccc2O)NC1=S returned FBW7 act 0, TEAD-YAP block 62*, MITF primary -7 and GPR151 ag 2.
Screening O=C(NN1C(=O)c2cccc3c([N+](=O)[O-])ccc(c23)C1=O)c1ccc([N+](=O)[O-])cc1 returned FBW7 act 2.6*, TEAD-YAP block 8, MITF primary 17 and GPR151 ag 0.
O=C1CC(c2ccccc2OCc2ccccc2)c2cc3c(cc2N1)OCO3 (configuration not stated) was read as FBW7 act 0, TEAD-YAP block 5, MITF primary 0 and GPR151 ag -1.
CC(=O)c1cccc(-c2nc(NCCCN3CCCC3=O)c3ncn(C(C)C)c3n2)c1 was read as FBW7 act 0, TEAD-YAP block 44*, MITF primary -4 and GPR151 ag -1.
Cc1ccccc1-n1c(SCC(=O)Nc2nccs2)nnc1-c1cccnc1 was read as FBW7 act 0, TEAD-YAP block 62*, MITF primary 3 and GPR151 ag 1.
Screening O=C1NC2(CCN(Cc3c(O)ccc4ccccc34)CC2)Oc2ccccc21 returned FBW7 act 0, TEAD-YAP block -7, MITF primary -17 and GPR151 ag -2.
CCCCOc1ccc(S(=O)(=O)n2cnc3cc(C)c(C)cc32)cc1 was read as FBW7 act 0, TEAD-YAP block 48*, MITF primary -4 and GPR151 ag -1.
`C=CCN1C(=O)C2(NC(=O)c3ccccc3N2)c2ccccc21` (configuration not stated) gave FBW7 act 1, TEAD-YAP block 66*, MITF primary 13 and GPR151 ag 0.
CN(CCC#N)c1ccc(/C=C(\C#N)c2ccccn2)cc1 was read as FBW7 act 0, TEAD-YAP block 49*, MITF primary -1 and GPR151 ag -4.
Screening Cc1sc2ncn3c(=O)n(CC(=O)NCc4ccco4)nc3c2c1C returned FBW7 act 0, TEAD-YAP block -6, MITF primary -3 and GPR151 ag -1.
Fc1ccc(-c2cn3nc4c(nc3n2)CCCC4)cc1 was read as FBW7 act 0, TEAD-YAP block 40*, MITF primary 4 and GPR151 ag -10.
`COc1cc2nc(/C(Cl)=C/c3ccsc3)[nH]c(=O)c2cc1OC` gave FBW7 act 0, TEAD-YAP block 5, MITF primary 0 and GPR151 ag 1.
For COc1ccccc1NC1=C(N2CCCCC2)C(=O)c2ccccc2C1=O the results were FBW7 act 0, TEAD-YAP block 62*, MITF primary -2 and GPR151 ag 2.

Screens deposited in PubChem BioAssay by The Scripps Research Institute Molecular Screening Center.
